# Reference: the OligoGym collection
# Tests used:
# Test in all cases: pooled miR-30 sensor sort-seq; sequence = guide strand
# Conditions in all cases: shRNA
# [1] = target: FUT7
# [2] = target: FXN
# [3] = target: FZR1
# [4] = target: GALE
# [5] = target: GH2
# [6] = target: GIPC2
# [7] = target: GHSR
# [8] = target: GINS3
# [9] = target: GIP
# [10] = target: GLRA3
# [11] = target: GLIS2
# [12] = target: GLP1R
# [13] = target: GNAQ
# [14] = target: GPIHBP1
# [15] = target: GPRC5B
# [16] = target: GPRC5C
# [17] = target: GPR64
# [18] = target: GPR89B
# [19] = target: GPR3
sequence,measurement,setting,value
ATAGGGCACAAAGATGTCCGAG,sensor-assay potency score (higher = more potent),[1],-0.929
TTTTTGACATTCCAAATCTGGT,sensor-assay potency score (higher = more potent),[2],-1.15
TAGGTGGTCTCATCTAGAGAGC,sensor-assay potency score (higher = more potent),[2],-1.48
AAGATGTCCGAGTCGCGCCGGT,sensor-assay potency score (higher = more potent),[1],-0.72
TCTGCTAAAGAGTCCAGCGTTT,sensor-assay potency score (higher = more potent),[2],-0.618
TCATCCACATGCACGAAGGCGT,sensor-assay potency score (higher = more potent),[1],-0.506
TTTGACATTCCAAATCTGGTTG,sensor-assay potency score (higher = more potent),[2],-0.256
TCAAAGGACAGGTAGAAGCGGT,sensor-assay potency score (higher = more potent),[1],0.117
TCAAGGTCCTCATAGACTTGGC,sensor-assay potency score (higher = more potent),[1],-0.439
TAGGGCACAAAGATGTCCGAGT,sensor-assay potency score (higher = more potent),[1],-0.24
TGTCCTGTCAGCGTGTTCCAGA,sensor-assay potency score (higher = more potent),[3],-0.846
TTCCTCGATGAAGAACTTGGAC,sensor-assay potency score (higher = more potent),[4],-0.651
TTCCAAGTCTTGTCTGCCTGGC,sensor-assay potency score (higher = more potent),[4],-0.133
TAAACTCCTGATAGGTGTCATA,sensor-assay potency score (higher = more potent),[5],-1.52
TTCTGCTGCGTTTTCACCCTGT,sensor-assay potency score (higher = more potent),[5],0.325
TTTATACACATTCACTTCTTTT,sensor-assay potency score (higher = more potent),[6],-1.24
TTTGCAGAGGAGGTCGCCGAAG,sensor-assay potency score (higher = more potent),[7],-1.38
TTCTCTTCTTGTAATTCTGAAC,sensor-assay potency score (higher = more potent),[8],-1.11
TTATAAAAACAACAATTCCATC,sensor-assay potency score (higher = more potent),[8],-1.34
TTAACTTCTTAGCAACATCATA,sensor-assay potency score (higher = more potent),[6],-1.57
TTAACTGAGTCAATAACACCAC,sensor-assay potency score (higher = more potent),[6],0.431
TAAAAGCATAGCCAACACCATT,sensor-assay potency score (higher = more potent),[6],-1.62
TTATTTAGGAAGGACTTTGATT,sensor-assay potency score (higher = more potent),[8],-0.522
TACAAGGTCAACCAGCTCCTAT,sensor-assay potency score (higher = more potent),[8],-1.16
TTGCAGTACTGGCTGATCTGAG,sensor-assay potency score (higher = more potent),[7],-0.301
ATATGAAATCTTCTAGTCCTAG,sensor-assay potency score (higher = more potent),[6],-0.694
TAGAAGAGGACAAAGGACACGA,sensor-assay potency score (higher = more potent),[7],0.735
TAACTGAGTCAATAACACCACC,sensor-assay potency score (higher = more potent),[6],-0.972
TGATGTTGTGTTTCCAGTCATT,sensor-assay potency score (higher = more potent),[9],-1.13
TTTCTCTTCTTGTAATTCTGAA,sensor-assay potency score (higher = more potent),[8],-0.125
TAGCATGAGATCCAACAGGCAG,sensor-assay potency score (higher = more potent),[9],-0.668
AAAGTCTTGTTGGTGAATCTTG,sensor-assay potency score (higher = more potent),[9],-0.684
TAGTGAAACTGTACATCTGAAG,sensor-assay potency score (higher = more potent),[8],-1.07
TAACTTCTTAGCAACATCATAG,sensor-assay potency score (higher = more potent),[6],-1.26
TTGTCCATGGCAATACTGTAGT,sensor-assay potency score (higher = more potent),[9],-0.964
ATCTGAGCAATCTCCAAGGAGC,sensor-assay potency score (higher = more potent),[7],-1.45
TCTTCTTGTAATTCTGAACGAG,sensor-assay potency score (higher = more potent),[8],-0.383
TTTCACGGTTTGCTTGTGGTTC,sensor-assay potency score (higher = more potent),[7],-0.265
TTACTTTGTCCTTTCCAGCTTC,sensor-assay potency score (higher = more potent),[6],-0.236
TTTCTCCTGATGACTTTCCAGC,sensor-assay potency score (higher = more potent),[6],-1.05
TTGGTGAATCTTGTCCATGGCA,sensor-assay potency score (higher = more potent),[9],-0.501
TAGCGCTCGACGCTCAGCGCTG,sensor-assay potency score (higher = more potent),[7],-1.17
TTAGGTTCTATTAACTTCATAG,sensor-assay potency score (higher = more potent),[6],-0.883
TTGGACATGATGTTGTACAGAA,sensor-assay potency score (higher = more potent),[7],0.099
TTCTATGCAATAATGTTGCAAA,sensor-assay potency score (higher = more potent),[8],-0.524
TAGTGCTTGCTTAACCAGGTTC,sensor-assay potency score (higher = more potent),[8],-0.37
TTTATTTAGCACTAAAATCAAA,sensor-assay potency score (higher = more potent),[8],-1.42
TATGAAATCTTCTAGTCCTAGT,sensor-assay potency score (higher = more potent),[6],-0.186
TTGGAAAATAAATATCGCCCTA,sensor-assay potency score (higher = more potent),[7],-0.35
TTTGTGGCTAGTGAAACTGTAC,sensor-assay potency score (higher = more potent),[8],-0.833
TCTTGAATCAGCAAGTCCCGCA,sensor-assay potency score (higher = more potent),[9],-0.377
TTTCTTTCTCAACCTGAGGTTG,sensor-assay potency score (higher = more potent),[8],-0.934
ATACACATGAAATTAAACCAGA,sensor-assay potency score (higher = more potent),[6],-0.735
TTTGTCTGATCCAGCAAGCAGG,sensor-assay potency score (higher = more potent),[9],-1.07
TTGCTTGTGGTTCTGGTCCCTG,sensor-assay potency score (higher = more potent),[7],-0.711
TGACTTTGCATAGCTAACCAAA,sensor-assay potency score (higher = more potent),[10],-1.29
TTTATAAACTTCCTCTCCCATG,sensor-assay potency score (higher = more potent),[11],-1.13
TATCCTATTATTTTCCTTGCAC,sensor-assay potency score (higher = more potent),[12],0.182
TTGATGAAGACGGACAATGCTC,sensor-assay potency score (higher = more potent),[12],-0.64
TTTGATGTCTGTCTTGCACATG,sensor-assay potency score (higher = more potent),[12],-0.835
TTGGAATAGCGCTTGTTGCAGC,sensor-assay potency score (higher = more potent),[11],-0.438
ATGAGCAGAAACACCAGGCGGC,sensor-assay potency score (higher = more potent),[12],-0.579
TATTGTTATAGTCATTAGCTTA,sensor-assay potency score (higher = more potent),[11],-0.656
TTATATCCTATTATTTTCCTTG,sensor-assay potency score (higher = more potent),[12],-0.237
TTGTATGGGATCTTGAGTGTGT,sensor-assay potency score (higher = more potent),[13],0.798
TTCGAGATCTTGCACTGTCTGT,sensor-assay potency score (higher = more potent),[10],-0.307
TTTCACAGAAGAGTTTCCGTTC,sensor-assay potency score (higher = more potent),[11],0.4
TTGATAAACGTACTCTTGCCAC,sensor-assay potency score (higher = more potent),[13],-0.533
TAGAAAGGCACTTAGAACCTGT,sensor-assay potency score (higher = more potent),[11],0.24
TTGCTTGTAGACATGGTCCCAT,sensor-assay potency score (higher = more potent),[10],0.533
TTGGAGTTCCTGGTCCAGCAGC,sensor-assay potency score (higher = more potent),[12],-1.12
TAGCTTTGACATATGAAACTTT,sensor-assay potency score (higher = more potent),[10],-0.212
TTCAGGTGGATGTAGTTCCTGG,sensor-assay potency score (higher = more potent),[12],-0.141
TGGATGAGCATCTTGTACCTGG,sensor-assay potency score (higher = more potent),[11],-0.352
TTCTCGTTGGTGTGTGTGCGGA,sensor-assay potency score (higher = more potent),[11],-0.632
TTATTCTTTCTCTTTCGTCGAA,sensor-assay potency score (higher = more potent),[10],0.181
TCGTCTATCATAGCATTCCTGG,sensor-assay potency score (higher = more potent),[13],-1.02
TAGGCTGTGAAGCTGAATCGGC,sensor-assay potency score (higher = more potent),[10],-0.0399
ATCGTTGACATGGTCCACCAGG,sensor-assay potency score (higher = more potent),[11],-0.948
ATAGTCATTAGCTTATCTCTTT,sensor-assay potency score (higher = more potent),[11],-0.353
TTTTGCAGCCACGAACTCCTTG,sensor-assay potency score (higher = more potent),[12],0.187
TTCTTCTTTCAACAGAAACTGG,sensor-assay potency score (higher = more potent),[10],-0.833
TTCCTTGCACATCACATGCCTC,sensor-assay potency score (higher = more potent),[12],-0.533
TAGCATTGAATTACAAATCAAG,sensor-assay potency score (higher = more potent),[10],-1.08
TATTCTTTCTCTTTCGTCGAAA,sensor-assay potency score (higher = more potent),[10],-0.712
TTGCAGAACAAGTCTGTGGCAG,sensor-assay potency score (higher = more potent),[12],0.187
TTTTTTTAAAACTCTATGCTAA,sensor-assay potency score (higher = more potent),[11],-0.424
TAGTCATTAGCTTATCTCTTTT,sensor-assay potency score (higher = more potent),[11],-1.29
TAGTTCATGTTGGAGTTCCTGG,sensor-assay potency score (higher = more potent),[12],-0.642
TTGATGTCTGTCTTGCACATGA,sensor-assay potency score (higher = more potent),[12],-0.0737
TTGCATGTGACATTAACTGGAG,sensor-assay potency score (higher = more potent),[10],-0.491
TAACATATAAACACATTGGCAG,sensor-assay potency score (higher = more potent),[10],-0.00869
TAAAACTCTATGCTAACAGCAA,sensor-assay potency score (higher = more potent),[11],-0.574
TATACATGTTTGTACATCCATG,sensor-assay potency score (higher = more potent),[10],-1.26
TTGTGCATGAGCCTTATTGTGC,sensor-assay potency score (higher = more potent),[13],-1.26
TTGTGCAGGTCTGGCCATGTGA,sensor-assay potency score (higher = more potent),[14],-0.97
ATGAGCATCAGGAGCAGTGTGA,sensor-assay potency score (higher = more potent),[15],-1.27
TGATGTCGTAAGCTCCTTCGGA,sensor-assay potency score (higher = more potent),[16],-0.537
ATACACGTTGCTTCTAAACGGA,sensor-assay potency score (higher = more potent),[15],-0.0127
TTGAATACTGGTTTTTCGCTGG,sensor-assay potency score (higher = more potent),[17],0.838
TTGAAGAGCTGGACACTCCTTG,sensor-assay potency score (higher = more potent),[17],0.677
TCAGCTACCATAGACATCTCTT,sensor-assay potency score (higher = more potent),[18],0.143
ATGATGGTGAGCACAAACGTGG,sensor-assay potency score (higher = more potent),[16],-1.32
TAAGCTTAAAGTAACATCTGGA,sensor-assay potency score (higher = more potent),[17],0.962
TAGTCTACTCTCCTGTTCCTAA,sensor-assay potency score (higher = more potent),[17],-0.669
AAGACCTGAGAGTTCTTGCCGT,sensor-assay potency score (higher = more potent),[16],0.1
ATTATCAGTATCTTCTTCCAGG,sensor-assay potency score (higher = more potent),[17],-0.212
TTCCACCTCTTGAACTTGCCGC,sensor-assay potency score (higher = more potent),[15],-0.546
TGCTGCAGCTTGACATTGCCGA,sensor-assay potency score (higher = more potent),[15],-0.579
TAGGGATCTGAACAGAACCTTG,sensor-assay potency score (higher = more potent),[19],-1.54
TTCTATAATCTGACTACTGGGG,sensor-assay potency score (higher = more potent),[17],-0.476
TTCTTGCCGTCTTTCGGCGGTG,sensor-assay potency score (higher = more potent),[16],-1.04
TCGTAAGCTCCTTCGGACGGAA,sensor-assay potency score (higher = more potent),[16],-0.916
TCCTTCGGACGGAACTTTGTGC,sensor-assay potency score (higher = more potent),[16],-0.974
TAGTGTATTGTTTAAAACCAAC,sensor-assay potency score (higher = more potent),[17],-1.45
TCACAGAGGAGCAAGATCCAGG,sensor-assay potency score (higher = more potent),[16],-0.72
TTCGGAGAGCTGCATTGTGTTC,sensor-assay potency score (higher = more potent),[15],-1.86
TACCATGTCGTAGATGAGGGCC,sensor-assay potency score (higher = more potent),[15],-0.116
TAACAATCAACAATGTACCATG,sensor-assay potency score (higher = more potent),[17],-0.826
TTGAGCACGACGGCCATCTCAG,sensor-assay potency score (higher = more potent),[15],-1.15
